In PubChem BioAssay AID504634 (The Scripps Research Institute Molecular Screening Center, 2011):
Hit rate of the full screen: of about 340,000 compounds, about 280 (0.082%) were called active. Only a selection was taken, and actives are over-represented in it overall. Unmarked numbers belong to inactive results. Rule as the data show it: active = inhibition mostly above about 23% (no sharp cut-off); inactive = mostly below about 18%.

target: 5-hydroxytryptamine receptor 5A (Homo sapiens) (UniProt P47898); experiment: inverse agonism at human 5-HT5A receptor – cell-based, luminescence, full-deck HTS, counter-screen for OPRM1-OPRD1 heterodimer inverse agonist project, primary screen (AID 504634); conditions: HTR5A cell line, at 9.3 µM, active compounds read high;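 also: 0% = cells with DMSO and 100% = no-cell wells with DMSO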
Sequence (P47898 whole entry, looked up): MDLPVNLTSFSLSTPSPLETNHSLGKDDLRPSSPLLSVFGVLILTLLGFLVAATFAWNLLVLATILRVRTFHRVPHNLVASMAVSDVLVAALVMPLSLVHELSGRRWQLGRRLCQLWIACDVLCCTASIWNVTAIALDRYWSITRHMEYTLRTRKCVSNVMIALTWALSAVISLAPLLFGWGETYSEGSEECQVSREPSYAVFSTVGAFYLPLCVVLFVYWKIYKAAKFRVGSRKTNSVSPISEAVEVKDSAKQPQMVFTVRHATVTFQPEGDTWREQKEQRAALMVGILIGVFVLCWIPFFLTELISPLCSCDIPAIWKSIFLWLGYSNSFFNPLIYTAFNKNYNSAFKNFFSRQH

SMILES | inhibition [%]
Cc1cc(NC(=O)CSC2=NS(=O)(=O)c3cc(Cl)ccc3N2)no1 | 6.86
Nc1nonc1-n1nnc(C(=O)N/N=C/c2cc(Br)ccc2O)c1CSC1=NCCS1 | -4.39
CC(C)OC(=O)Cn1nc(C(F)(F)F)c2c1CCCC2 | -22
CCOc1ccc(C(=O)NC(=S)Nc2ccc(N3CCOCC3)c(Cl)c2)cc1[N+](=O)[O-] | 30.9
Cc1cc(C)n(-c2ccc3nncn3n2)n1 | 5.02
COc1ccc(N2C(=O)C(CC(=O)Nc3ccc(F)cc3)N(CCc3cccs3)C2=O)cc1 (configuration not stated) | 6.13
Cc1ccc(S(=O)(=O)NCC(C)NS(C)(=O)=O)cc1 (configuration not stated) | -0.41
Cc1cccc(NC(=O)N2CCCCCC2)c1C | -15.6
Cc1nn(CCCC(=O)NCc2ccccc2Cl)c(=O)c2nccn12 | -28.5
O=C(CC1C(=O)NCCN1Cc1ccc(-c2ccccc2)cc1)NCc1ccncc1 (configuration not stated) | -12.3
CCCCN1CC(COc2ccccc2)Oc2cccc(F)c2S1(=O)=O (configuration not stated) | -4.35
COC(=O)C1CCCCN1C(=O)c1ccc(OC2CCN(C(C)=O)CC2)c(OC)c1 (configuration not stated) | -12.2
CCn1c(=O)n(CC)c2cc(N3CCCC3)c(NC(=O)c3ccccc3Br)cc21 | 10.1
CCOc1ccc(NC(=O)CC(Cc2ccc(Cl)cc2)C(=O)O)cc1 (configuration not stated) | 11.4
CCCC(=O)N1CCN(c2nnc(-c3ccc(C)cc3)c3ccccc23)CC1 | -8.96
CSCCC(NC(=O)COc1ccccc1)C(=O)OCCOc1ccc(Br)cc1 (configuration not stated) | -4.54
COc1ccc(S(=O)(=O)N2CCSCC2)cc1 | 16.4
CC(C)Cn1cnc2c1c(=O)n(CC(O)c1ccccc1)c(=O)n2CC(C)C (configuration not stated) | -27.9
CCn1c(SCC(=O)N(C)C2CCS(=O)(=O)C2)nnc1-c1cccs1 (configuration not stated) | -22.6
O=c1nc(NO)ccn1C1CCCO1 (configuration not stated) | 1.3
C=CCN1C=C(C(=O)c2ccccc2)C(=O)CC1 | 6.15
O=P(O)(CP(=O)(c1ccccc1)c1ccccc1)c1ccccc1 | 4.79
Cc1cccc(N2CC(C)Cn3c2nc2c3c(=O)n(CC(=O)OCc3ccccc3)c(=O)n2C)c1 (configuration not stated) | -8.01
Cc1cc(NC(=O)CCN2CCN(Cc3ccccc3)CC2)ccc1Br | -5.24
CN(C)c1ccc(/C=C/C(=O)c2ccc(C(C)(C)C)cc2)cc1[N+](=O)[O-] | -5.83
S=C(Nc1ccc(Br)cc1Cl)N1CCC2(CC1)OCCO2 | 2.4
CSCCC(NC(=O)COc1ccccc1)C(=O)OCc1ccc(Cl)cc1 (configuration not stated) | -5.68
